This is an account of results in PubChem BioAssay AID485297 (National Center for Advancing Translational Sciences (NCATS), 2010).

The whole screen tested about 320,000 compounds, of which about 9,100 (2.8%) were called active. Not shown: some 3% with an inconclusive outcome. The call rests on the fitted dose curve; in most records, active means well fitted activation curve with a large enough effect; inconclusive means small, poorly fitted or top-dose-only effect; inactive means no such curve, though single readings can be large or run the other way. The list comes from a sample in which actives are over-represented; it also holds similar structures and randomly drawn compounds. Entries that show only a call come without a potency.
Potency means the concentration at half of the fitted maximal effect.

The nature of this assay: qHTS Assay for Rab9 Promoter Activators. Further: nearly all actives have a fitted effect of over 60% in size. The following applies: Huh7 Rab9 promoter-luciferase reporter, luminescence, 24 h; series mostly up to 9.22 µM. A digest of the protocol:
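Huh7 cells stably carrying a Rab9 promoter-luciferase reporter, 1500 cells per well in OP-MEM I with 10% FBS, treated with compound 24 hours at 37C. Luciferase activity read by luminescence after 10 minutes with Amplite reagent.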
In the case of `CCOC(=O)Cn1nnnc1C`, the Potency entry is “inactive”.

As to `Nc1c(N(Cc2ccco2)C(=O)c2cccc(F)c2)c(=O)[nH]c(=O)n1Cc1ccccc1`, the Potency entry was “inactive”.

For `Cc1ccc(F)cc1NC(=O)c1ccc2c(c1)OCO2`, the Potency result was “inactive”.

On to `Cc1nc(-c2ccc([N+](=O)[O-])cc2)c(-c2ccccc2)o1`, for which the Potency result was “inactive”.

For `COc1ccc(NC(=O)CC2SC(N3CCCCC3)=NC2=O)cc1OC` (stereo not drawn), the Potency result was “inactive”.

For the compound `Nc1c(N(CCCO)C(=O)C2CCCC2)c(=O)[nH]c(=O)n1Cc1ccccc1`, the Potency result was “inactive”.

For `Cc1cnc(NC(=O)C2CCCC2)s1`, the Potency entry was “inactive”.

With `CCN(CC(=O)Nc1ccccc1OC)C(=O)CC1CC2CCC1C2` (stereo not drawn), the Potency entry is “inactive”.

Regarding `COc1cc(OC)cc(-c2nnc(N(C)C(=O)c3ccncc3)s2)c1`, the Potency entry is “inactive”.

Turning to `Cc1ccccc1Nc1nc(N)nc(COC(=O)CCC(=O)c2ccc(F)cc2)n1`, the Potency result was “inactive”.

In the case of `COc1ccc(C(=O)N2CCN(c3ncccn3)CC2)cc1S(=O)(=O)N1CCOCC1`, the Potency result was “inactive”.

On to `O=C(c1cc(-c2ccccc2O)on1)N1CCCC1`, for which the Potency was 3980 nM (active).

`Cc1cc(CO)nn1-c1ccc([N+](=O)[O-])cc1`: the Potency entry is “inactive”.

Regarding `c1ccc(CN2CCC(N=C3NN=C(c4ccc5c(c4)OCCO5)CS3)CC2)cc1`, the Potency result was “inactive”.

Turning to `CC(=O)c1ccc(NC(=O)c2cc(-c3cccs3)on2)cc1`, the Potency result is “inactive”.

For `O=C(C1CCC1)N1CCN(S(=O)(=O)c2ccc([N+](=O)[O-])cc2)CC1`, the Potency result is “inactive”.

For the compound `O=C(COC(=O)c1ncc(Cl)c(Cl)c1Cl)NCc1ccccc1`, the Potency result is “inactive”.

With `CCCN(C(=O)c1nc2nccc(C)n2n1)c1c(N)n(Cc2ccccc2)c(=O)[nH]c1=O`, the Potency result was “inactive”.

Turning to `COc1ccc(/C=N/Nc2nc3ccccc3c(=O)[nH]2)cc1`, the Potency is 1580 nM (active).

For `O=C1C=C(c2ccnc3cc(Cl)ccc23)C[C@@H](c2ccc3c(c2)OCO3)C1`, the Potency entry was “inactive”.

Consider `CCN(CC)S(=O)(=O)c1cc(C(=O)Nc2ccccn2)ccc1C`, for which the Potency was 1780 nM (active).

In the case of `CN(CC(=O)Nc1cccc(F)c1)C(=O)CC1CCCC1`, the Potency result was “inactive”.

Regarding `COc1ccc(N2CCN(C(=O)c3ccc4c(Cl)c5c(nc4c3)CCCC5)CC2)cc1`, the Potency result is “inactive”.

For the compound `Cc1ccccc1OCCC(=O)OCC(=O)NCCc1ccc(S(N)(=O)=O)cc1`, the Potency result was “inactive”.

Consider `CC(=O)NC(c1cccs1)c1cc(Br)c2cccnc2c1O` (stereo not drawn), for which the Potency entry was “inactive”.

In the case of `Cc1cccc(NC(=O)c2cccnc2Cl)n1`, the Potency entry was “inactive”.

Consider `O=C(c1ccco1)N1CCN(C(=O)c2cc(-c3ccccc3F)no2)CC1`, for which the Potency result is “inactive”.

For the compound `COc1cccc(-c2noc(C3CCCN(C(=O)c4ccc(F)cc4)C3)n2)c1` (stereo not drawn), the Potency entry is “inactive”.

`COc1ccc([C@H]2CC(=O)C=C(c3ccc(CO)cc3)C2)cc1`: the Potency result was “inactive”.

Take `O=C(Nc1nnc(C2CC2)s1)c1ccccn1`: the Potency was 447 nM (active).

As to `Cc1ccsc1C(=O)NC1CCCCC1C` (stereo not drawn), the Potency result is “inactive”.

Turning to `CC(C)(C)c1ccc(/C=C/C(=O)Nc2ncccn2)cc1`, the Potency is 3980 nM (active).

For the compound `CCN(CC)c1ccc(NC(=O)c2ccc(Cl)nc2)cc1`, the Potency entry is “inactive”.

As for `COc1cccc(C(O)c2nc3ccccc3n2C)c1` (stereo not drawn), the Potency entry is “inactive”.

On to `COc1ccc(C)cc1NC(=O)c1ccc(-c2ccc(C(C)=O)cc2)o1`, for which the Potency entry is “inactive”.

Consider `COc1ccc(Cc2nc3ccc(C(=O)N4CCC(N(C)C)C4)cc3o2)cc1` (stereo not drawn), for which the Potency entry is “inactive”.

With `COc1cc(C#Cc2ccc3cc(CCCO)oc(=O)c3c2)cc(OC)c1`, the Potency result was “inactive”.

For the compound `COc1cccc(NC(=O)CSc2nnc(-c3cccnc3)o2)c1`, the Potency entry is “inactive”.

Turning to `CC(c1ccccn1)N(C)C(=O)c1ccc2nc(Cc3cccc(Cl)c3)oc2c1` (stereo not drawn), the Potency is 3980 nM (active).

Turning to `N#Cc1nc(Cc2ccccc2)oc1NCCc1ccccc1`, the Potency was 3160 nM (active).

With `CCOC(=O)c1ccccc1NC(=O)COC(=O)C(Cc1c[nH]c2ccccc12)NC(C)=O` (stereo not drawn), the Potency entry was “inactive”.

Take `O=C(CN1CCN(S(=O)(=O)/C=C/c2ccccc2)CC1)Nc1ccc(N2CCOCC2)cc1`: the Potency entry was “inactive”.

On to `Cc1ccc(NC(=O)Cn2nnc(C(=O)NCc3ccco3)c2N)c(C)c1`, for which the Potency result was “inactive”.

With `O=C(N/N=C/C=C/c1ccco1)c1cccs1`, the Potency was 4470 nM (active).

Regarding `CCNC(=O)N1CCN(S(=O)(=O)c2ccc3c(c2)OCCCO3)CC1`, the Potency entry is “inactive”.

In the case of `O=C(CSc1nnc(-c2ccco2)n1CC1CCCO1)c1ccccc1` (stereo not drawn), the Potency result was “inactive”.

Take `Cc1nn(Cc2ccccc2)c(C)c1C(=O)N1CCN(CC(=O)Nc2ccccc2Cl)CC1`: the Potency result is “inactive”.

As to `CC(C)c1ccc(C(=O)NCCCc2ccccc2)cc1`, the Potency is 3160 nM (active).

With `CCC(C)N1C(=O)S/C(=C/c2ccc(Sc3nc4ccccc4[nH]3)o2)C1=O` (stereo not drawn), the Potency entry was “inactive”.

For the compound `COc1ccc(C(=O)Nc2ccccc2C(=O)NCc2ccco2)cc1`, the Potency entry is “inactive”.

On to `COc1ccccc1-c1nnc(SCC(=O)N2CC(C)CC(C)C2)o1` (stereo not drawn), for which the Potency entry is “inactive”.

Consider `CSc1ccccc1OCc1cc(C(=O)N2C[C@H]3CC[C@H]2C3)no1`, for which the Potency was 2820 nM (active).

As to `O=C(CCc1ccccc1F)N1CCN(c2ccccc2)CC1`, the Potency entry was “inactive”.

Turning to `COC(=O)c1ccc(CSc2ccc(S(=O)(=O)N3CCCCC3)cn2)cc1`, the Potency result is “inactive”.

In the case of `O=C(Nc1ccc(F)cc1)c1cc2c(s1)CCCC2`, the Potency was 1260 nM (active).

In the case of `CCOC(=O)c1ccc(NC(=O)c2cccnc2)cc1`, the Potency entry was “inactive”.

Take `CCC(=O)NC(=Nc1nc2ccccc2s1)NC(=O)CC`: the Potency is 3550 nM (active).

Take `O=C(Nc1cccc(S(=O)(=O)Nc2ccc(Cl)cc2)c1)c1ccc2c(c1)OCCO2`: the Potency result was “inactive”.

With `N#Cc1ccc(CN2CCN(CC(=O)Nc3ccccc3C(=O)NC3CC3)CC2)cc1`, the Potency entry was “inactive”.

Consider `CCOC(=O)c1sc(NC(=O)c2sc(C)nc2C)nc1C`, for which the Potency result is “inactive”.

As to `CN(C)c1ccnc2sc(C(=O)c3ccccc3)c(N)c12`, the Potency is 2820 nM (active).

For the compound `CCNC(=O)c1cccc(NC(=O)C2CC(=O)N(CCc3ccccc3)C2)c1` (stereo not drawn), the Potency result was “inactive”.

In the case of `CCc1cccc(NC(=O)COC(=O)c2cc(=O)c3ccccc3o2)c1`, the Potency result is “inactive”.

With `O=C(Nc1ccncc1)c1c(F)cccc1F`, the Potency result is “inactive”.

As to `O=[N+]([O-])c1cc(S(=O)(=O)NCCc2ccccn2)ccc1Cl`, the Potency result was “inactive”.

For the compound `CCCCN(Cc1ccccc1)C(=O)C1CCN(Cc2sccc2C)CC1`, the Potency entry is “inactive”.

For the compound `CCN(C(=O)COC(=O)c1c(C)nn(-c2ccccc2)c1Cl)c1c(N)n(Cc2ccccc2)c(=O)[nH]c1=O`, the Potency entry was “inactive”.

With `O=[N+]([O-])c1ccccc1SNc1ccccn1`, the Potency entry is “inactive”.

Consider `CCCC(=O)Nc1nc2ccc(NC(=O)c3c(F)c(F)c(OC)c(F)c3F)cc2s1`, for which the Potency result was “inactive”.

As for `CCc1ccc(CN(C)C(C)C(=O)Nc2ccc(S(=O)(=O)N3CCCC3)cc2)cc1` (stereo not drawn), the Potency entry is “inactive”.

On to `O=C(O)c1ccc(N=NN2CCOCC2)cc1`, for which the Potency result is “inactive”.

As for `CN(C)S(=O)(=O)c1cc(C(=O)Nc2ccn(C)n2)c(Cl)cc1Cl`, the Potency entry was “inactive”.

Take `Brc1ccc(-c2noc(-c3ccccc3)n2)o1`: the Potency is 1260 nM (active).
